According to PubChem BioAssay (NCATS):
Results filed as inconclusive are left out. Active and inactive are the calls of the source. Calls follow the shape of the dose curve; as a rule, active = well fitted curve in the direction sought with a large enough effect; inconclusive = small, poorly fitted or top-dose-only effect, or another doubt; inactive = no such curve, though single readings can be large; an effect the other way counts as inactive or inconclusive.

What was measured:
[1] = test system: HEK293; assay: Cytotoxic Profiling of Annotated Libraries Using Quantitative High-Throughput Screening (AID 1296008); conditions: Five cell lines viability, CellTiter-Glo ATP luminescence, 48-72 h; max response: active compounds read low; also: nearly all actives have a fitted effect of over 60% in size; also: potency is read from the fitted curve at half-maximal effect
Summary of the method: (§1)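 Compounds were pin-transferred onto cells and incubated 48 or 72 hr at 37 degree Celsius, 95% humidity. CellTiter-Glo was added, plates sat 10 min at room temperature, then ATP-coupled luminescence was imaged as the viability read-out.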

[2] = test system: HaCat; assay: as above; conditions: Five cell lines viability, CellTiter-Glo ATP luminescence, 48-72 h; max response: active compounds read low
Summary of the method: as §1

[3] = test system: KB-3-1; assay: as above; conditions: Five cell lines viability, CellTiter-Glo ATP luminescence, 48-72 h; max response: active compounds read low
Summary of the method: as §1

[4] = test system: NIH3T3; assay: as above; conditions: Five cell lines viability, CellTiter-Glo ATP luminescence, 48-72 h; max response: active compounds read low
Summary of the method: as §1

[5] = test system: C33A; assay: Primary qHTS to identify gynecologic anti-cancer compounds using libraries of approved drugs and bioactive compounds (AID 1345084); conditions: Gynecologic cancer cell panel viability, ATPlite luminescence, 48 h; series mostly up to 57.5 µM; also: nearly all actives have a fitted effect of over 55% in size
Summary of the method: (§2)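 Cell viability after 48 h drug treatment, ATPlite luminescence readout; five doses.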

[6] = test system: CAOV3; assay: as above; conditions: Gynecologic cancer cell panel viability, ATPlite luminescence, 48 h; series mostly up to 57.5 µM
Summary of the method: as §2

[7] = test system: CASKI; assay: as above; conditions: Gynecologic cancer cell panel viability, ATPlite luminescence, 48 h; series mostly up to 57.5 µM
Summary of the method: as §2

[8] = test system: Es-2; assay: as above; conditions: Gynecologic cancer cell panel viability, ATPlite luminescence, 48 h; series mostly up to 57.5 µM
Summary of the method: as §2

[9] = test system: HeLa; assay: as above; conditions: Gynecologic cancer cell panel viability, ATPlite luminescence, 48 h; series mostly up to 57.5 µM
Summary of the method: as §2

[10] = test system: Hek293T; assay: as above; conditions: Gynecologic cancer cell panel viability, ATPlite luminescence, 48 h, control line for the selectivity index; series mostly up to 57.5 µM
Summary of the method: as §2

[11] = test system: JEG-3; assay: as above; conditions: Gynecologic cancer cell panel viability, ATPlite luminescence, 48 h; series mostly up to 57.5 µM
Summary of the method: as §2
% is scaled to controls: 0 for no effect and ±100 for the full control effect.

O=C(O)c1cn(C2CC2)c2cc(N3C[C@@H]4C[C@H]3CN4)c(F)cc2c1=O
inactive: max response [1] -1.22% | max response [2] -12.6% | outcome [3] | max response [4] -4.63% | Potency [5] | Potency [6] | Potency [7] | Potency [8] | Potency [9] | Potency [10] | Potency [11]

C=C1CCC2C(C)(C)C(O)CCC2(C)C1CCC(C)CCOC(C)=O (stereo not given)
inactive: max response [1] -19.2% | max response [2] -5.36% | max response [3] 3.19% | max response [4] -9.96% | Potency [5] | Potency [6] | Potency [7] | Potency [8] | Potency [9] | Potency [10] | Potency [11]

C/C=C(\C)C(=O)O[C@H]1[C@@H](O[C@]2(COC(=O)CC(C)C)O[C@H](COC(=O)C(C)CC)[C@@H](OC(C)=O)[C@@H]2O)O[C@H](COC(C)=O)[C@@H](O)[C@@H]1O (stereo not given in full)
inactive: max response [1] 2.82% | max response [2] 1.55% | max response [3] 6.8% | max response [4] -0.857% | Potency [5] | Potency [6] | Potency [7] | Potency [8] | Potency [9] | Potency [10] | Potency [11]

CC1CCC2(CO)C(C(=O)O)=CCCC2C1(C)CCc1ccoc1 (stereo not given)
inactive: max response [1] -3.01% | max response [2] -11.9% | max response [3] 3.67% | max response [4] -11.3% | Potency [5] | Potency [6] | Potency [7] | Potency [8] | Potency [9] | Potency [10] | Potency [11]

O=C(OC[C@@]1(O)CO[C@@H](O[C@H]2[C@H](Oc3ccc(O)cc3)O[C@H](CO)[C@@H](O)[C@@H]2O)[C@@H]1O)c1ccc(O)cc1
inactive: max response [1] -7.32% | max response [2] -0.439% | max response [3] -1.14% | max response [4] -2.03% | Potency [5] | Potency [6] | Potency [7] | Potency [8] | Potency [9] | Potency [10] | Potency [11]

CC/C=C\[C@H](O)[C@H](O)C1=C(C)C(=O)[C@]2(O1)C(=O)N[C@@](OC)(C(=O)c1ccccc1)[C@@H]2O
inactive: max response [1] -0.3% | max response [2] -9.21% | max response [3] 7.92% | max response [4] 1.26% | Potency [5] | Potency [6] | Potency [7] | Potency [8] | Potency [9] | Potency [10] | Potency [11]

C=C(F)c1sc(CNCCCNc2cc(=O)c3ccccc3[nH]2)c(C)c1Br
active: Potency [1] 6.51 µM | Potency [3] 16.4 µM
inactive: max response [2] -0.153% | max response [4] -1.77% | Potency [5] | Potency [6] | Potency [7] | Potency [8] | Potency [9] | Potency [10] | Potency [11]

OC[C@H]1O[C@@H](OC(CCCCc2ccc(O)cc2)CCc2ccc(O)cc2)[C@H](O)[C@@H](O)[C@@H]1O (stereo not given in full)
inactive: max response [1] -49.4% | max response [2] -20.5% | outcome [3] | max response [4] -27.4% | Potency [5] | Potency [6] | Potency [7] | Potency [8] | Potency [9] | Potency [10] | Potency [11]

N#C[C@@H]1C[C@H](F)CN1C(=O)CNC1[C@H]2CN(C(=O)c3ccc(F)cc3)C[C@@H]12 (stereo not given in full)
inactive: max response [1] 2.87% | max response [2] -7.89% | max response [3] 1.86% | max response [4] -2.06% | Potency [5] | Potency [6] | Potency [7] | Potency [8] | Potency [9] | Potency [10] | Potency [11]

COc1cccc2cc3c(c(O[C@@H]4O[C@H](CO[C@@H]5O[C@H](CO)[C@@H](O)[C@H](O)[C@H]5O)[C@@H](O)[C@H](O)[C@H]4O)c12)C(C)OC3=O (stereo not given in full)
inactive: max response [1] 2.15% | max response [2] -3.49% | max response [3] 9.17% | max response [4] 0.0764% | Potency [5] | Potency [6] | Potency [7] | Potency [8] | Potency [9] | Potency [10] | Potency [11]

Nc1ncnc2c1ncn2CCNCCCCCO
inactive: max response [1] 4.45% | max response [2] -23.1% | outcome [3] | max response [4] -0.352% | Potency [5] | Potency [6] | Potency [7] | Potency [8] | Potency [9] | Potency [10] | Potency [11]

CCn1cc(NC(=S)Nc2cc(Cl)ccc2OC)c(C(N)=O)n1
inactive: max response [1] -2.95% | max response [2] -0.793% | outcome [3] | max response [4] -1.95% | Potency [5] | Potency [6] | Potency [7] | Potency [8] | Potency [9] | Potency [10] | Potency [11]

CC1(C)CC[C@]2(C(=O)OC3OC(CO)C(O)C(O)C3O)CC[C@]3(C)C(=CCC4[C@@]5(C)CC[C@H](OC6OC(C(=O)O)C(O)C(OC7OC(CO)C(O)C(O)C7O)C6O)C(C)(C)C5CC[C@]43C)C2C1 (stereo not given in full)
inactive: max response [1] 1.3% | max response [2] -1.22% | max response [3] -3.39% | max response [4] 0.867% | activity change, negative = cytotoxicity [5] 0.815% [at 11.6 µM] | activity change, negative = cytotoxicity [6] -9.9% [at 11.6 µM] | activity change, negative = cytotoxicity [7] 5.34% [at 11.6 µM] | activity change, negative = cytotoxicity [8] -1.41% [at 11.6 µM] | activity change, negative = cytotoxicity [9] 2% [at 11.6 µM] | activity change, negative = cytotoxicity [10] 0.993% [at 11.6 µM] | activity change, negative = cytotoxicity [11] 1.51% [at 11.6 µM]

CC(C)(O)/C=C/CC(C)(O)C1C(O)CC2(C)C3CCC4C(C)(C)C(=O)CCC4(C)C3CCC12C (stereo not given)
inactive: max response [1] 1.96% | max response [2] -10.7% | outcome [3] | max response [4] -0.144% | Potency [5] | Potency [6] | Potency [7] | Potency [8] | Potency [9] | Potency [10] | Potency [11]

CC(=O)N1CCc2ccc(O)c(OC3OC(COC4OCC(O)(CO)C4O)C(O)C(O)C3O)c2C1Cc1ccc(O)cc1 (stereo not given)
inactive: max response [1] -5.03% | max response [2] -0.476% | max response [3] 3.16% | max response [4] -4.18% | Potency [5] | Potency [6] | Potency [7] | Potency [8] | Potency [9] | Potency [10] | Potency [11]

C=C(CO[C@@H]1O[C@H](CO[C@@H]2OC[C@](O)(CO)[C@H]2O)[C@@H](O)[C@H](O)[C@H]1O)C1Cc2cc(C(C)=O)ccc2O1 (stereo not given in full)
inactive: max response [1] -4.65% | max response [2] -0.415% | max response [3] 7.61% | max response [4] 3.36% | Potency [5] | Potency [6] | Potency [7] | Potency [8] | Potency [9] | Potency [10] | Potency [11]

CC(=O)CCC1=C(C)C(O[C@@H]2O[C@H](CO)[C@@H](O)[C@H](O)[C@H]2O)C(O)CC1(C)C (stereo not given in full)
inactive: max response [1] 0.019% | max response [2] 1.46% | max response [3] 1.06% | max response [4] 3.13% | Potency [5] | Potency [6] | Potency [7] | Potency [8] | Potency [9] | Potency [10] | Potency [11]

COc1c2c(c(C)c3c1C(=O)OC3)OC1(C)CC(O)C34OC(OC)(OC3(C)C)C(O)CC4(C)C1C2 (stereo not given)
inactive: max response [1] -9.65% | max response [2] -21.2% | outcome [3] | max response [4] -1.37% | Potency [5] | Potency [6] | Potency [7] | Potency [8] | Potency [9] | Potency [10] | Potency [11]

OC[C@H]1O[C@@H](OCCc2ccccc2)[C@H](O[C@@H]2OC[C@](O)(CO)[C@H]2O)[C@@H](O)[C@@H]1O
inactive: max response [1] -11.4% | max response [2] 0.135% | outcome [3] | max response [4] 1.81% | Potency [5] | Potency [6] | Potency [7] | Potency [8] | Potency [9] | Potency [10] | Potency [11]

CC(=O)C1=CCC2C3CCC4CC(O[C@@H]5O[C@H](CO)[C@@H](O[C@@H]6O[C@@H](C)[C@H](O)[C@@H](O)[C@H]6O)[C@H](O)[C@H]5O[C@@H]5O[C@H](CO)[C@@H](O)[C@H](O)[C@H]5O)CCC4(C)C3CCC12C (stereo not given in full)
inactive: max response [1] -11.1% | max response [2] -22.8% | outcome [3] | max response [4] -4.06% | Potency [5] | Potency [6] | Potency [7] | Potency [8] | Potency [9] | Potency [10] | Potency [11]

O=C(O)c1cc(I)ccc1NC(=O)[C@H](Cc1ccccc1)NCc1ccccc1
inactive: max response [1] -1.33% | max response [2] -2.36% | max response [3] -0.475% | max response [4] 1.92% | Potency [5] | Potency [6] | Potency [7] | Potency [8] | Potency [9] | Potency [10] | Potency [11]

CC1CC[C@]2(C(=O)O)CC[C@]3(C(=O)O)C(=CCC4[C@@]5(C)CC[C@H](OC6OC(C)C(O)C(OC7OC(CO)C(O)C(O)C7O)C6O)C(C)(C)C5CC[C@]43C)C2C1C (stereo not given in full)
inactive: max response [1] -0.0822% | max response [2] -2.82% | outcome [3] | max response [4] 2.41% | Potency [5] | Potency [6] | Potency [7] | Potency [8] | Potency [9] | Potency [10] | Potency [11]

Cc1cc(O)cc(O[C@@H]2O[C@H](CO)[C@@H](O)[C@H](O)[C@H]2O)c1
inactive: max response [1] 0.562% | max response [2] -10.5% | max response [3] 4.47% | max response [4] -8.17% | Potency [5] | Potency [6] | Potency [7] | Potency [8] | Potency [9] | Potency [10] | Potency [11]

O=C(CCCCN1CCOCC1)Nc1ccc(-c2cccnc2)cc1
inactive: max response [1] 0.956% | max response [2] -1.44% | max response [3] 3.7% | max response [4] 4.47% | Potency [5] | Potency [6] | Potency [7] | Potency [8] | Potency [9] | Potency [10] | Potency [11]

COC1CC(OC2CCC3(C)C(=CCC4C3C(OC(C)=O)C(OC(=O)/C=C/c3ccccc3)C3(C)C(C(C)O)CCC43O)C2)OC(C)C1OC1CC(OC)C(OC2OC(C)C(OC3OC(CO)C(O)C(O)C3O)C(OC)C2O)C(C)O1 (stereo not given)
inactive: max response [1] -2.45% | max response [2] 0.93% | max response [3] -1.59% | max response [4] 0.895% | activity change, negative = cytotoxicity [5] -4.62% [at 6.55 µM] | activity change, negative = cytotoxicity [6] 1.34% [at 6.55 µM] | activity change, negative = cytotoxicity [7] -3.47% [at 6.55 µM] | activity change, negative = cytotoxicity [8] 4.75% [at 6.55 µM] | activity change, negative = cytotoxicity [9] -0.474% [at 6.55 µM] | activity change, negative = cytotoxicity [10] -0.285% [at 6.55 µM] | activity change, negative = cytotoxicity [11] -8.61% [at 6.55 µM]
